Measured values as given in PubChem BioAssay (NCATS).
Results filed as inconclusive are left out. Activity calls are given as the source filed them. Unless noted, calls come from the whole dose curve; as a rule, active = well fitted curve in the direction sought with a large enough effect; inconclusive = small, poorly fitted or top-dose-only effect, or another doubt; inactive = no such curve, though single readings can be large; an effect the other way counts as inactive or inconclusive.

Key:
7G8 = assay: qHTS profiling for inhibitors of Plasmodium falciparum proliferation (AID 504749); note: nearly all actives have a fitted effect of over 60% in size; note: potency is the fitted concentration of half-maximal effect; conditions: P. falciparum in erythrocytes, SYBR Green DNA, 72 h; series mostly up to 12.8 µM
Summary of the method: (§1)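 Fluorescence of SYBR Green-bound parasite DNA, read at 485/535 nm, served as the growth measure. Infected erythrocytes were cultured with compound 72 h; artemisinin (0.29 uM) and DMSO wells defined the normalization range.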

AA1029 = assay: as above; conditions: P. falciparum in erythrocytes, SYBR Green DNA, 72 h; series mostly up to 12.8 µM
Summary of the method: as §1

ATS95 = assay: as above; conditions: P. falciparum in erythrocytes, SYBR Green DNA, 72 h; series mostly up to 12.8 µM
Summary of the method: as §1

CP260 = assay: as above; conditions: P. falciparum in erythrocytes, SYBR Green DNA, 72 h; series mostly up to 12.8 µM
Summary of the method: as §1

CP265 = assay: as above; conditions: P. falciparum in erythrocytes, SYBR Green DNA, 72 h; series mostly up to 12.8 µM
Summary of the method: as §1

CP286 = assay: as above; conditions: P. falciparum in erythrocytes, SYBR Green DNA, 72 h; series mostly up to 12.8 µM
Summary of the method: as §1

CP335 = assay: as above; conditions: P. falciparum in erythrocytes, SYBR Green DNA, 72 h; series mostly up to 12.8 µM
Summary of the method: as §1

DFO2036 = assay: as above; conditions: P. falciparum in erythrocytes, SYBR Green DNA, 72 h; series mostly up to 12.8 µM
Summary of the method: as §1

GB4 = assay: as above; conditions: P. falciparum in erythrocytes, SYBR Green DNA, 72 h; series mostly up to 12.8 µM
Summary of the method: as §1

P93_24 = assay: as above; conditions: P. falciparum in erythrocytes, SYBR Green DNA, 72 h; series mostly up to 12.8 µM
Summary of the method: as §1

P94_40 = assay: as above; conditions: P. falciparum in erythrocytes, SYBR Green DNA, 72 h; series mostly up to 12.8 µM
Summary of the method: as §1

PC26 = assay: as above; conditions: P. falciparum in erythrocytes, SYBR Green DNA, 72 h; series mostly up to 12.8 µM
Summary of the method: as §1

TAB109 = assay: as above; conditions: P. falciparum in erythrocytes, SYBR Green DNA, 72 h; series mostly up to 12.8 µM
Summary of the method: as §1

[1] = molecular target: Cytochrome P450 1A2 (Homo sapiens) (UniProt P05177); assay: p450-cyp1a2 (AID 410; calls by dose curve; note: potency is the fitted concentration of half-maximal effect)
Summary of the method: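 20nM CYP1A2, 100uM Luciferin-ME (=Km), 100mM KPO4; cpd 10 min RT; +NADPH regen, 60 min RT; stop/detect 20 min; luminescence. Normalized to furafylline 57 uM = full inhibition.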

[2] = molecular target: Cytochrome P450 2C9 (Homo sapiens) (UniProt P11712); assay: qHTS Assay for Inhibitors and Substrates of Cytochrome P450 2C9 (AID 883); note: nearly all actives have a fitted effect of over 60% in size; note: potency is the fitted concentration of half-maximal effect
Summary of the method: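 A luminogenic readout tracked human CYP2C9 (10nM) converting deoxyluciferin (100uM, at KM) in 25mM KPO4 during 60 min at 37C with regenerated NADPH. Values normalized to 57uM sulphaphenazole as complete inhibition.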

[3] = molecular target: Cytochrome P450 3A4 (Homo sapiens) (UniProt P08684); assay: qHTS Assay for Inhibitors and Substrates of Cytochrome P450 3A4 (AID 884); note: nearly all actives have a fitted effect of over 50% in size; note: potency is the fitted concentration of half-maximal effect
Summary of the method: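 Luminescent readout of luciferin produced by CYP3A4 (20 nM) dealkylation of Luciferin-PPXE, 25 uM (its KM). NADPH-driven reaction ran 60 min at RT after 10 min compound preincubation; data scaled to 57 uM ketoconazole as 100% inhibition.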

[4] = molecular target: Cytochrome P450 2D6 (Homo sapiens) (UniProt P10635); assay: qHTS Assay for Inhibitors and Substrates of Cytochrome P450 2D6 (AID 891); note: nearly all actives have a fitted effect of over 60% in size; note: potency is the fitted concentration of half-maximal effect
Summary of the method: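 Luminescent read-out of luciferin formed by 5 nM human CYP2D6 demethylating 30 uM Luciferin-ME EGE (Km level) over 60 min at room temperature after NADPH regeneration addition. Data normalized to full inhibition by 1.43 uM quinidine.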

[5] = molecular target: Cytochrome P450 2C19 (Homo sapiens) (UniProt P33261); assay: qHTS Assay for Inhibitors and Substrates of Cytochrome P450 2C19 (AID 899); note: nearly all actives have a fitted effect of over 60% in size; note: potency is the fitted concentration of half-maximal effect
Summary of the method: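 NADPH-dependent conversion of Luciferin-H EGE (10uM, at KM) by 5nM enzyme in 50mM KPO4, 60 min at 37C following 10 min compound preincubation. Stopped with luciferin detection buffer; luminescence read after 20 min.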

[6] = S16 Schwann cell PMP22 intronic element beta-lactamase assay (AID 624044; calls by dose curve; note: nearly all actives have a fitted effect of over 15% in size)
Summary of the method: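 Beta-lactamase reporter under a PMP22 intronic regulatory element in stable S16 rat Schwann cells; 24 h compound exposure. 460 nm blue signal normalized between DMSO (0%) and potassium clavulanate, with 535 nm FRET tracking viability; curves classed by r2 and response.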

[7] = molecular target: Cytochrome P450 3A4 (Homo sapiens) (UniProt P08684); assay: qHTS Assay for Activators of Cytochrome P450 3A4 (AID 885); note: nearly all actives have a fitted effect of over 65% in size; note: potency is the fitted concentration of half-maximal effect
Summary of the method: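 Luminescent readout of luciferin formed from 25 uM Luciferin-PPXE (KM level) by 20 nM CYP3A4 in 200 mM KPO4, with 60 min NADPH-driven reaction at room temperature after 10 min compound exposure. Ketoconazole (57 uM) defined 100% inhibition.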

Measured: Potency

Chain of Cytochrome P450 1A2 (Homo sapiens) (P05177 whole entry, looked up): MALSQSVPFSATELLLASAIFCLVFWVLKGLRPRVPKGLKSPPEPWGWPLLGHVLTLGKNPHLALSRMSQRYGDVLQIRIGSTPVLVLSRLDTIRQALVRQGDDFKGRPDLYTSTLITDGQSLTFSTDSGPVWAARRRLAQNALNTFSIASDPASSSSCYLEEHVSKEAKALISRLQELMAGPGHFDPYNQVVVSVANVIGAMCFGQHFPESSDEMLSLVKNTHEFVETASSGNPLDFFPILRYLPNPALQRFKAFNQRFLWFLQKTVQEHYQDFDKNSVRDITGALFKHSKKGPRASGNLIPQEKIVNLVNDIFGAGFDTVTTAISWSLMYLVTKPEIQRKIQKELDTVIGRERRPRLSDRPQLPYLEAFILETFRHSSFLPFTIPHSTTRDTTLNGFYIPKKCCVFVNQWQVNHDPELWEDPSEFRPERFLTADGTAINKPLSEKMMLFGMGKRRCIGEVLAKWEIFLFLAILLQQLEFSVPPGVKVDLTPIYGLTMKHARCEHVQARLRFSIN
Chain of Cytochrome P450 2C9 (Homo sapiens) (P11712 whole entry, looked up): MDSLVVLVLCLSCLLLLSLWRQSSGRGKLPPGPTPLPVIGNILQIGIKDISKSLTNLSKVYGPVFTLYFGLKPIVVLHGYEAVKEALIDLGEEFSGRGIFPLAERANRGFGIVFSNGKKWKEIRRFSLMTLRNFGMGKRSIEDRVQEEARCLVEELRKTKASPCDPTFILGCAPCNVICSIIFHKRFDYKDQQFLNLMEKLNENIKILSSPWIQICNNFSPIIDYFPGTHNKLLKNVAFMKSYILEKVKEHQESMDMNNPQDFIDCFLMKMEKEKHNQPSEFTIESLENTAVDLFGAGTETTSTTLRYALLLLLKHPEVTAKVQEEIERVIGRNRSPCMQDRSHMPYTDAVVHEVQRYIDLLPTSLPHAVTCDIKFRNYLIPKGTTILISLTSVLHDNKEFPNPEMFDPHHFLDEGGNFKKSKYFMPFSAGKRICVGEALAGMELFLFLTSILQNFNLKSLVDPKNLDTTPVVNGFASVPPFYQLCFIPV
Chain of Cytochrome P450 2C19 (Homo sapiens) (P33261 whole entry, looked up): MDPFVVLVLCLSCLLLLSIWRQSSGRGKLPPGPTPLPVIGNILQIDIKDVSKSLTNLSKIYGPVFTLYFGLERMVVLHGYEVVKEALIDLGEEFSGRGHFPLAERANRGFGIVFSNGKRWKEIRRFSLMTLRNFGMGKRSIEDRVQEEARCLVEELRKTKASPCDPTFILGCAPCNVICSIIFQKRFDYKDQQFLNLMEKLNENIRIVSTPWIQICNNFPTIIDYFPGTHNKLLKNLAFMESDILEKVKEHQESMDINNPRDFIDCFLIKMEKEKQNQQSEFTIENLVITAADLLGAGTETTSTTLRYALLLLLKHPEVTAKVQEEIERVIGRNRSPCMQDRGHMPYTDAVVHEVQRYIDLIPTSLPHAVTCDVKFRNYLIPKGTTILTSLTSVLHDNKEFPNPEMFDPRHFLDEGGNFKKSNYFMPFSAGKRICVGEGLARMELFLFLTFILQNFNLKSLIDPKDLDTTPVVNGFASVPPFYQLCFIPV
Chain of Cytochrome P450 3A4 (Homo sapiens) (P08684 whole entry, looked up): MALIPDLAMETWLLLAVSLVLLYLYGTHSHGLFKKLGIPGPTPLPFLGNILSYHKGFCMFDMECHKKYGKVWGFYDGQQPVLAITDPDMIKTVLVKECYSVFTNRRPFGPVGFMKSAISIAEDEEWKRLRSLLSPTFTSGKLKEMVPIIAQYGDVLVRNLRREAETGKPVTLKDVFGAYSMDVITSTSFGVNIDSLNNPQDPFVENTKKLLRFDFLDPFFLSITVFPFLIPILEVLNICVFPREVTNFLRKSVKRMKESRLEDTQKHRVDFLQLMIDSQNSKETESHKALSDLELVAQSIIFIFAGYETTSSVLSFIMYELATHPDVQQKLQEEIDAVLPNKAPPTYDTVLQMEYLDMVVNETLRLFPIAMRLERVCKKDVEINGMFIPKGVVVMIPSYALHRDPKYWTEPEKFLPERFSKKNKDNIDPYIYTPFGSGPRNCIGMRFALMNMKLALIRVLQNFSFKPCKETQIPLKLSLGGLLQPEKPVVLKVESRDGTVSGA
Chain of Cytochrome P450 2D6 (Homo sapiens) (P10635 whole entry, looked up): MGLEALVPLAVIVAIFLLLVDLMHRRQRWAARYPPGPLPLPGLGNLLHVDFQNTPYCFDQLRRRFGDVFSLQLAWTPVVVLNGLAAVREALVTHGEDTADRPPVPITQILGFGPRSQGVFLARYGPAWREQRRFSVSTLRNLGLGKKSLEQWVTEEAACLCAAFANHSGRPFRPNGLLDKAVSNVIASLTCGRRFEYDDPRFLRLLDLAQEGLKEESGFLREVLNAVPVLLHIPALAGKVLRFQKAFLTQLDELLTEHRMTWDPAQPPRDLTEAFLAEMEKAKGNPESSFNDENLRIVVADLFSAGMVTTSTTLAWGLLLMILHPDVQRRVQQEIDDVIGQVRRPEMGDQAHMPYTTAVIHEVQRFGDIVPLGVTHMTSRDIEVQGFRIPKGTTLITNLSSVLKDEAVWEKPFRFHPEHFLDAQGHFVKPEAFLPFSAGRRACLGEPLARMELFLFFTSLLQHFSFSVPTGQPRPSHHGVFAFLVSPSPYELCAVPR

NC[C@@H]1O[C@H](O[C@H]2[C@H](O)[C@H](O[C@@H]3O[C@H](CO)[C@@H](O)[C@H](N)[C@@H]3O)[C@@H](N)C[C@H]2N)[C@@H](O)[C@H](O)[C@@H]1O
not listed: [1] | [2] | [3] | [4] | [5] | [6] | [7]
inactive: all other assays above

C[C@H]1CC[C@@H]2[C@@H](C)[C@H]3[C@H](C[C@H]4[C@@H]5CC=C6C[C@@H](O[C@]7(O[C@H]8O[C@@H](C)[C@@H](O)[C@@H](O)[C@@H]8O)C[C@@H](O[C@@H]8O[C@H](CO)[C@@H](O)[C@H](O)[C@@H]8O)[C@@H](O)[C@H](CO)O7)CC[C@]6(C)[C@H]5CC[C@@]34C)N2C1
inactive: [1] | [2] | [3] | [4] | [5]

NCc1ccccc1CC(=O)N[C@@H]1C(=O)N2C(C(=O)O)=C(CSc3nnnn3CC(=O)O)CS[C@@H]12
not listed: DFO2036 | [2] | [3] | [4] | [5] | [7]
inactive: all other assays above

Nc1ccn([C@@H]2CC[C@H](CO)O2)c(=O)n1
inactive: [1] | [2]

c1ccc2c3c([nH]c2c1)[C@@H]1[C@H]2CC[C@H]([C@H]4CCCN[C@H]42)N1CC3
active: [1] 15.8 µM | [4] 7.94 µM

OCCN1CCN(CCC=C2c3ccccc3Sc3ccc(Cl)cc32)CC1
inactive: [7] | [6]
active: [1] 15.8 µM | 7G8 3.16 µM | CP286 3.55 µM | GB4 4.05 µM

CC[C@H](Cc1c(I)cc(I)c(N)c1I)C(=O)O
active: [1] 12.6 µM
not listed: DFO2036 | [2] | [3] | [4] | [5] | [7]
inactive: all other assays above

O=C1O[C@@H]([C@@H](O)CO)[C@@H](O)[C@H]1O
not listed: TAB109 | [1] | [2] | [3] | [4] | [5] | [7]
inactive: all other assays above

C[C@@H]1[C@H]2CC[C@@H]3[C@@H]4CC=C5C[C@@H](N(C)C)CC[C@]5(C)[C@@H]4CC[C@@]32CN1C
inactive: [1]

COc1cc2nc(N3CCN(C(=O)[C@@H]4COc5ccccc5O4)CC3)nc(N)c2cc1OC
inactive: [1] | CP265 | DFO2036
active: 7G8 7.08 µM

C[C@@H]1C[C@H](OC(=O)c2ccccc2O)CC(C)(C)C1
active: [1] 12.6 µM

C#C[C@]1(O)CC[C@@H]2[C@H]3CCC4=Cc5oncc5C[C@]4(C)[C@@H]3CC[C@@]21C
active: [1] 10 µM

O=C(O)[C@@H](O)[C@@H](O)[C@@H](O[C@H]1O[C@@H](CO)[C@@H](O)[C@@H](O)[C@@H]1O)[C@@H](O)CO
inactive: [1]

COc1cc2cc3c4cc(OC)c(OC)cc4cc[n+]3c(C)c2cc1OC
inactive: [1] | [7]
active: [3] 15.8 µM

CN(C)CCOC(=O)[C@@H](c1ccccc1)C1(O)CCCC1
inactive: [1] | [6] | 7G8 | AA1029 | ATS95 | CP265 | CP286 | CP335 | DFO2036 | P94_40 | TAB109

COC(=O)Nc1nc2ccc(SC(C)C)cc2[nH]1
active: [1] 0.501 µM

CS(=O)(=O)Nc1cccc(-c2nc(Nc3ccc(F)cc3)c3ccccc3n2)c1
active: [1] 0.794 µM | [3] 6.31 µM | [5] 7.94 µM
inactive: [7]

CS(=O)(=O)Nc1cccc(-c2nc(Nc3ccccc3)c3ccccc3n2)c1
inactive: [7]
active: [1] 0.794 µM

COc1ccc(CNc2ncncc2-c2ccccc2CN(C)C)c(OC)c1
inactive: [7]
active: [1] 15.8 µM | [3] 0.398 µM | [4] 2.51 µM

Clc1ccc([C@H](Cn2ccnc2)OCc2csc3c(Cl)cccc23)c(Cl)c1
inactive: [7] | [6]
active: [1] 6.31 µM | [2] 316 nM | [3] 0.794 µM | [4] 5.01 µM | [5] 0.251 µM | 7G8 1.41 µM | GB4 5.1 µM | P93_24 2 µM | P94_40 3.55 µM | PC26 6.42 µM

C#C[C@@]1(OC(C)=O)CC[C@@H]2[C@@H]3CCC4=C[C@@H](OC(C)=O)CC[C@H]4[C@H]3CC[C@]21C
active: [7] 5.01 µM
inactive: [1] | [3]

CNCCC=C1c2ccccc2C=Cc2ccccc21
active: [1] 6.31 µM | [4] 5.01 µM
inactive: [7]

O=C(c1cc(C(F)(F)F)cc(C(F)(F)F)c1)N1CCC[C@@]2(CCN(c3ccccn3)C2)C1
inactive: [7]
active: [1] 25.1 µM | [3] 3.98 µM

C[C@@]1(O)CCOC(=O)C1
inactive: [1] | [2] | [5]

COc1ccc(OC)c([C@H](O)CNC(=O)CN)c1
not listed: [1] | [2] | [3] | [4] | [5] | [6] | [7]
inactive: all other assays above

CN1CCN([C@@H](c2ccccc2)c2ccc(Cl)cc2)CC1
active: [4] 2 µM | 7G8 3.16 µM
inactive: [1] | CP260 | CP286 | TAB109

O=C(O)[C@@H](O)[C@@H](O)[C@@H](O)[C@@H](O)C(=O)O (tested in a mixture with another compound)
inactive: [1]

C#C[C@@]1(O)CC[C@@H]2[C@@H]3CCC4=CC(=O)CC[C@@H]4[C@H]3CC[C@]21CC
inactive: [1]

CN1CCCN([C@@H](c2ccccc2)c2ccc(Cl)cc2)CC1
inactive: [1]
active: [4] 0.251 µM
